# According to PubChem BioAssay (Tox21):
# Records with an inconclusive call do not appear. The source made the active and inactive calls. The call rests on the fitted dose curve.
# Molecular target: Thyrotropin receptor (Homo sapiens) (UniProt P16473)
# Assay: qHTS assay to identify small molecule agonists of the thyroid stimulating hormone receptor (TSHR) signaling pathway (AID 1224843); further: nearly all actives have a fitted effect of over 45% in size
# Details: TSHR-HEK293 cells, cAMP HTRF, agonist mode, 30 min; series mostly up to 92.4 µM; activation: at the top concentration
# Text: National Center for Advancing Translational Sciences [NCATS]
# NIH Chemical Genomics Center [NCGC]
# U.S. Environmental Protection Agency [EPA]
# National Institutes of Environmental Health Sciences [NIEHS]
# National Toxicology Program [NTP]
# U.S. Food and Drug Administration [FDA]
# TSHR is the receptor for thyrotropin (thyroid stimulating hormone or TSH), a member of the glycoprotein hormone family. TSH is released by the anterior pituitary gland and is the main regulator of thyroid gland growth and development. Upon binding circulating thyrotropin, a G-protein signal cascade activates adenylyl cyclase and […] cAMP concentration is increased. cAMP is a key second messenger involved extensively in cellular signal transduction pathways associated with the majority of G-protein coupled receptors (GPCRs). The activation of these GPCRs by neurotransmitters, lipids, nucleotides, peptides and hormones results in the activation or the inhibition of plasma membrane-bound adenylate cyclase through heterotrimeric G-proteins. A cell-based TSHR assay was used to screen the Tox21 10K library for compounds that can modulate TSHR in agonist mode.
# Tox21 Assay Protocol Summary:
# TSHR-Hek293 cells were dispensed at 800 cells/4uL/well in 1536-well white plates using a Multidrop dispenser. […] The plates were incubated at room temperature for 30 min. 2.5 ul/well of cAMP-d2 and 2.5ul/well of anti-cAMP-cryptate was added respectively into the assay plates using a Flying Reagent Dispenser. After 1 hr incubation at room temperature, the fluorescence intensity in the plates was measured using an Envision plate reader. Each test compound was measured at 15 concentrations and in triplicates.
# On the % scale 0 is the no-effect control and ±100 the full control effect.
# Chain of Thyrotropin receptor (Homo sapiens) (P16473 whole entry, looked up): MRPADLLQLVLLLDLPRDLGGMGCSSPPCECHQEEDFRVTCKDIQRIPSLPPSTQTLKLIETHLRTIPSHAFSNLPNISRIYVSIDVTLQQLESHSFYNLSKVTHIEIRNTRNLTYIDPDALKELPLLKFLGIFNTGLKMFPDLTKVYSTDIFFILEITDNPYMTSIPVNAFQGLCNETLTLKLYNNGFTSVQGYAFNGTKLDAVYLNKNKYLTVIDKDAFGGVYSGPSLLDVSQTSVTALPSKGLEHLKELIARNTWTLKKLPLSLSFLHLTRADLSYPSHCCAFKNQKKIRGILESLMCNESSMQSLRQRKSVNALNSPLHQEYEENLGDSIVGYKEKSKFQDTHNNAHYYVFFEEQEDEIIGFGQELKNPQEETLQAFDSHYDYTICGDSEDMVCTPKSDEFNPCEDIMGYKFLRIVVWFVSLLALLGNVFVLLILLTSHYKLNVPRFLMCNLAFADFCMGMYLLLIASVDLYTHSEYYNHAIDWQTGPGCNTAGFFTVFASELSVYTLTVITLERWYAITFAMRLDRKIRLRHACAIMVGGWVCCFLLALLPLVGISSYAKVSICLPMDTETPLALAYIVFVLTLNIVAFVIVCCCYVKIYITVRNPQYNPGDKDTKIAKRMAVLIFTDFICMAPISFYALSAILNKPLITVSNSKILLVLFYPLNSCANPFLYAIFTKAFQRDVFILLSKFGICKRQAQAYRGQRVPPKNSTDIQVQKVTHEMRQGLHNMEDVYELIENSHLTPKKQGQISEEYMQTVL
row,Compound,activation
1,CC1OC1C1CCC2(C)OC2C1 (stereo not given),-7.85% (inactive)
2,C=CN1CCCCCC1=O,2.87% (inactive)
3,[K+],1.89% (inactive)
4,C1CCC2(CCCCO2)OC1,-9.9% (inactive)
5,Cc1ccccc1N=C(N)N=C(N)N,0.346% (inactive)
6,NC(N)=NCCN1CCCCCCC1,-0.603% [at 0.349 µM] (inactive)
7,CCCO[Si](OCCC)(OCCC)OCCC,-11.8% (inactive)
8,CC(C)(C)c1ccc(-c2ccc(C(C)(C)C)cc2)cc1,-2.7% (inactive)
9,Cc1coc2ccccc2c1=O,0.922% [at 42.5 µM] (inactive)
10,CC(CO)(CO)[N+](=O)[O-],1.84% (inactive)
11,O=C(c1ccccc1O)c1ccccc1O,0.119% (inactive)
12,O=CN(CCO)CCO,-4.24% (inactive)
13,O=C(c1ccccc1)C1(O)CCCCC1,-26.5% (inactive)
14,CCCCN(CCC(=O)OCC)C(C)=O,7.42% (inactive)
15,O=C(CO)[C@@H](O)[C@H](O)[C@H](O)CO,0.61% (inactive)
16,CCOc1ccccc1OCC,-0.0032% (inactive)
17,C[C@@H]1C[C@H]2[C@@H]3C[C@H](F)C4=CC(=O)C(Cl)=C[C@]4(C)[C@@]3(F)[C@@H](O)C[C@]2(C)[C@@]1(O)C(=O)CO,-17.1% [at 42.5 µM] (inactive)
18,CNCCO,-1.57% (inactive)
19,O=C1NC(=O)C2CC=CCC12 (stereo not given),0.016% (inactive)
20,CCCCCCCC1CCCC1=O (stereo not given),-3.17% (inactive)

row,Compound,activation
1,CCC(=O)OCc1ccccc1,1.87% (inactive)
2,CC(CC=O)CC(C)(C)C (stereo not given),1.41% (inactive)
3,CC(=O)NC(=O)c1ccccc1O,8.12% [at 42.5 µM] (inactive)
4,CC1=NN(c2cccc(S(=O)(=O)O)c2)C(=O)C1,-2.33% (inactive)
5,C[N+]1(C)[C@@H]2CC(OC(=O)[C@H](CO)c3ccccc3)C[C@H]1[C@@H]1O[C@@H]12 (stereo not given in full),4.99% [at 42.5 µM] (inactive)
6,Cc1ccnc(NS(=O)(=O)c2ccc(N)cc2)n1,-1.49% [at 42.5 µM] (inactive)
7,CC(=O)OCC(=O)[C@@]1(O)[C@H](C)C[C@H]2[C@@H]3CCC4=CC(=O)C=C[C@]4(C)[C@@]3(F)[C@@H](O)C[C@@]21C,0.676% [at 42.5 µM] (inactive)
8,NC(=O)N1c2ccccc2CC(=O)c2ccccc21,-7.36% [at 42.5 µM] (inactive)
9,Cc1c(N)c(=O)n(-c2ccccc2)n1C,-0.735% [at 42.5 µM] (inactive)
10,CCCCOCCOC(=O)CCCCCCCCC(=O)OCCOCCCC,-19% (inactive)
11,Cc1ccc(-c2ccccc2C#N)cc1,-4.79% [at 42.5 µM] (inactive)
12,CC[N+](C)(CC)CCOC(=O)C1c2ccccc2Oc2ccccc21,2.25% [at 42.5 µM] (inactive)
13,Cc1nc2ccc(CN(C)c3ccc(C(=O)N[C@@H](CCC(=O)O)C(=O)O)s3)cc2c(=O)[nH]1,-1.4% [at 42.5 µM] (inactive)
14,O=Cc1cccc(Br)c1,3.51% (inactive)
15,CCOc1c(N2CCOCC2)cnn(C)c1=O,1.14% [at 42.5 µM] (inactive)
16,CC(C)(C)OC(=O)c1cccc(N)c1,18.7% (inactive)
17,N[C@@H](CCC(=O)O)C(=O)O,-5.57% (inactive)
18,COc1ccc2cc1Oc1cc3c(cc1OC)CC[N+](C)(C)[C@H]3Cc1ccc(cc1)Oc1c(OC)c(OC)cc3c1[C@@H](C2)[N+](C)(C)CC3,11.8% [at 42.5 µM] (inactive)
19,CCN[C@H]1C[C@H](C)S(=O)(=O)c2sc(S(N)(=O)=O)cc21,4.54% [at 42.5 µM] (inactive)
20,COC(=O)Nc1ccc(Cl)c(Cl)c1,-3.54% (inactive)
